Assay results: the supplement of paper PMC8728848
The entries come from a sample that favours the strongest signals as a whole.

What was measured:
Assay in all cases: glycan array binding signal (z-score within array); higher = stronger binding
Conditions in all cases: glycan notation: IUPAC condensed, linker removed
[1] = molecular target: Fuc(a1-2)Gal(b1-3)GalNAc(b1-4)[Neu5Ac(a2-3)]Gal(b1-4)Glc
In short: (§1)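 Glycan array data came from 3228 arrays in the Consortium for Functional Glycomics database, and only arrays with an available protein sequence were kept. Glycan names were put into IUPAC-condensed notation, and columns mapping to the same glycan were averaged. The binding signal is a within-array Z-score, averaged across arrays of one protein sequence run at different concentrations or buffers and across linkers. A negative Z-score can be read as non-binding.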

[2] = molecular target: Fuc(a1-2)Gal(b1-4)[Fuc(a1-3)]GlcNAc(b1-3)GalNAc
In short: as §1

[3] = molecular target: Fuc(a1-2)[GalNAc(a1-3)]Gal(b1-4)[Fuc(a1-3)]GlcNAc(b1-3)GalNAc
In short: as §1

[4] = molecular target: Fuc(a1-3)[Gal(b1-4)]GlcNAc(b1-2)Man(a1-3)[Fuc(a1-3)[Gal(b1-4)]GlcNAc(b1-2)Man(a1-6)]Man(b1-4)GlcNAc(b1-4)GlcNAc
In short: as §1

[5] = molecular target: Fuc(a1-3)[Gal(b1-4)]GlcNAc(b1-2)Man(a1-3)[Fuc(a1-3)[Gal(b1-4)]GlcNAc(b1-2)Man(a1-6)]Man(b1-4)GlcNAc(b1-4)[Fuc(a1-6)]GlcNAc
In short: as §1

Gal(a1-3)Gal(b1-3)GlcNAc = molecular target: Gal(a1-3)Gal(b1-3)GlcNAc
In short: as §1

[6] = molecular target: Gal(a1-4)Gal(b1-4)GlcNAc(b1-3)Gal(b1-4)Glc
In short: as §1

[7] = molecular target: Gal(b1-3)GlcNAc(b1-3)Gal(b1-4)GlcNAc(b1-6)[Gal(b1-3)GlcNAc(b1-3)]Gal(b1-4)Glc
In short: as §1

[8] = molecular target: Gal(b1-3)[Fuc(a1-4)]GlcNAc(b1-2)Man(a1-3)[Gal(b1-3)[Fuc(a1-4)]GlcNAc(b1-2)Man(a1-6)]Man(b1-4)GlcNAc(b1-4)[Fuc(a1-6)]GlcNAc
In short: as §1

[9] = molecular target: Gal(b1-4)GlcNAc(b1-2)Man(a1-3)Man(b1-4)GlcNAc(b1-4)GlcNAc
In short: as §1

[10] = molecular target: Gal(b1-4)GlcNAc(b1-2)Man(a1-3)[Gal(b1-4)GlcNAc(b1-2)Man(a1-6)]Man(b1-4)GlcNAc(b1-4)GlcNAc
In short: as §1

[11] = molecular target: Gal(b1-4)GlcNAc(b1-2)Man(a1-6)Man(b1-4)GlcNAc(b1-4)GlcNAc
In short: as §1

[12] = molecular target: Gal(b1-4)GlcNAc(b1-2)[Gal(b1-4)GlcNAc(b1-6)]Man(a1-6)[GlcNAc(b1-4)][Gal(b1-4)GlcNAc(b1-2)Man(a1-3)]Man(b1-4)GlcNAc(b1-4)GlcNAc
In short: as §1

Gal3S(b1-4)GlcNAc6S = molecular target: Gal3S(b1-4)GlcNAc6S
In short: as §1

Gal3S6S(b1-4)GlcNAc = molecular target: Gal3S6S(b1-4)GlcNAc
In short: as §1

Gal6S(b1-3)GlcNAc = molecular target: Gal6S(b1-3)GlcNAc
In short: as §1

GalNAc(b1-3)GalNAc = molecular target: GalNAc(b1-3)GalNAc
In short: as §1

[13] = molecular target: Glc(a1-4)Glc(a1-4)Glc(a1-4)Glc
In short: as §1

[14] = molecular target: GlcNAc(a1-4)Gal(b1-4)GalNAc
In short: as §1

[15] = molecular target: GlcNAc(a1-4)Gal(b1-4)GlcNAc(b1-3)Gal(b1-4)GlcNAc
In short: as §1

[16] = molecular target: GlcNAc(b1-3)Gal(b1-3)GalNAc
In short: as §1

[17] = molecular target: GlcNAc(b1-3)Gal(b1-4)GlcNAc(b1-3)Gal(b1-4)GlcNAc
In short: as §1

GlcNAc(b1-3)Man = molecular target: GlcNAc(b1-3)Man
In short: as §1

Kdn(a2-3)Gal(b1-3)GlcNAc = molecular target: Kdn(a2-3)Gal(b1-3)GlcNAc
In short: as §1

[18] = molecular target: Man(a1-2)Man(a1-3)[Man(a1-2)Man(a1-6)]Man(a1-6)[Man(a1-2)Man(a1-2)Man(a1-3)]Man(b1-4)GlcNAc(b1-4)GlcNAc
In short: as §1

[19] = molecular target: Neu5Ac(a2-3)Gal(b1-4)GlcNAc(b1-3)Gal
In short: as §1

[20] = molecular target: Neu5Ac(a2-3)Gal(b1-4)GlcNAc(b1-3)Gal(b1-4)[Fuc(a1-3)]GlcNAc
In short: as §1

[21] = molecular target: Neu5Ac(a2-3)Gal(b1-4)[Fuc(a1-3)]GlcNAc(b1-3)Gal(b1-4)GlcNAc
In short: as §1

[22] = molecular target: Neu5Ac(a2-3)Gal(b1-4)[Fuc(a1-3)]GlcNAc(b1-3)Gal(b1-4)[Fuc(a1-3)]GlcNAc(b1-3)Gal(b1-4)[Fuc(a1-3)]GlcNAc
In short: as §1

[23] = molecular target: Neu5Ac(a2-3)Gal(b1-4)[Fuc(a1-3)]GlcNAc(b1-3)GalNAc
In short: as §1

[24] = molecular target: Neu5Ac(a2-3)Gal(b1-4)[Fuc(a1-3)]GlcNAc(b1-6)[Gal(b1-3)]GalNAc
In short: as §1

[25] = molecular target: Neu5Ac(a2-3)Gal6S(b1-4)[Fuc(a1-3)]GlcNAc
In short: as §1

[26] = molecular target: Neu5Ac(a2-3)[GalNAc(b1-4)]Gal(b1-4)GlcNAc(b1-3)GalNAc
In short: as §1

Neu5Ac(a2-6)Gal(b1-4)Glc = molecular target: Neu5Ac(a2-6)Gal(b1-4)Glc
In short: as §1

[27] = molecular target: Neu5Ac(a2-6)Gal(b1-4)GlcNAc(b1-2)Man(a1-3)[GlcNAc(b1-2)Man(b1-4)GlcNAc(b1-2)Man(a1-6)]Man(b1-4)GlcNAc(b1-4)GlcNAc
In short: as §1

[28] = molecular target: Neu5Ac(a2-6)Gal(b1-4)GlcNAc(b1-2)Man(a1-6)Man(b1-4)GlcNAc(b1-4)GlcNAc
In short: as §1

Neu5Ac(a2-6)GalNAc = molecular target: Neu5Ac(a2-6)GalNAc
In short: as §1

[29] = molecular target: Neu5Ac(a2-6)GlcNAc(b1-4)GlcNAc(b1-4)GlcNAc
In short: as §1

[30] = molecular target: Neu5Gc(a2-3)Gal(b1-3)GlcNAc
In short: as §1

B1: Layilin (Mus musculus), Q8C351 (protein)
chain: MQPGAALQAMLLAVLLAKPRDSKGRLLSASDLDPRGGQLVCRGGTRRPCYKVIYFHDAFQRLNFEEAKETCMEDGGQLVSIETEDEQRLIEKFIENLLASDGDFWIGLKRLEEKQSNNTACQDLYAWTDGSTSQFRNWYVDEPSCGSEVCVVMYHQPSAPPGIGGSYMFQWNDDRCNMKNNFICKYHDDKPSTTPSIWPGGEATEPATPLLPEETQKEDTKETFKERREAALNLAYILIPSIPLFLLLVVTSAVCWVWICRRKREQTDPSTKEQHTIWPTPRQENSPNLDVYNVIRKQSEADLAEPRPDLKNISFRVCSGEAMPDDMSCDYENIAVNPSESGFVTLASMESGFVTNDIYEFSPDRMGRSKESGWVENEIYY
glycan array binding signal (z-score) [1]: -0.101
glycan array binding signal (z-score) [2]: 4.74
glycan array binding signal (z-score) [3]: 2.16
glycan array binding signal (z-score) [4]: -0.753
glycan array binding signal (z-score) [5]: 1.43
glycan array binding signal (z-score) (Gal(a1-3)Gal(b1-3)GlcNAc): -0.17
glycan array binding signal (z-score) [6]: 3.88
glycan array binding signal (z-score) [7]: -0.423
glycan array binding signal (z-score) [8]: 7.71
glycan array binding signal (z-score) [9]: -0.41
glycan array binding signal (z-score) [10]: -0.504
glycan array binding signal (z-score) [11]: -0.753
glycan array binding signal (z-score) [12]: -0.619
glycan array binding signal (z-score) (Gal3S(b1-4)GlcNAc6S): -0.103
glycan array binding signal (z-score) (Gal3S6S(b1-4)GlcNAc): -0.561
glycan array binding signal (z-score) (Gal6S(b1-3)GlcNAc): -0.243
glycan array binding signal (z-score) (GalNAc(b1-3)GalNAc): -0.932
glycan array binding signal (z-score) [13]: -0.492
glycan array binding signal (z-score) [14]: -1.4
glycan array binding signal (z-score) [15]: 5.27
glycan array binding signal (z-score) [16]: 3.53
glycan array binding signal (z-score) [17]: 3.11
glycan array binding signal (z-score) (GlcNAc(b1-3)Man): 0.015
glycan array binding signal (z-score) (Kdn(a2-3)Gal(b1-3)GlcNAc): -0.719
glycan array binding signal (z-score) [18]: 0.181
glycan array binding signal (z-score) [19]: 0.955
glycan array binding signal (z-score) [20]: 0.119
glycan array binding signal (z-score) [21]: -0.212
glycan array binding signal (z-score) [22]: 2.92
glycan array binding signal (z-score) [23]: 1.82
glycan array binding signal (z-score) [24]: 4.15
glycan array binding signal (z-score) [25]: -0.666
glycan array binding signal (z-score) [26]: 0.49
glycan array binding signal (z-score) (Neu5Ac(a2-6)Gal(b1-4)Glc): 0.086
glycan array binding signal (z-score) [27]: 1.47
glycan array binding signal (z-score) [28]: -0.392
glycan array binding signal (z-score) (Neu5Ac(a2-6)GalNAc): -0.757
glycan array binding signal (z-score) [29]: 0.077
glycan array binding signal (z-score) [30]: 0.013
